Laboratory results reported in PubChem BioAssay AID651814 (National Center for Advancing Translational Sciences (NCATS), 2012).
The whole screen tested about 2,100 compounds, of which about 590 (28%) were called active. Another 42% or so got no clear call; they are omitted. The list shows a part of the results. Values without a mark were called inactive. The call rests on the fitted dose curve; in most records, active means well fitted inhibition curve with a large enough effect; inconclusive means small, poorly fitted or top-dose-only effect; inactive means flat fitted curve, though single readings scatter.

Target: DNA dC->dU-editing enzyme APOBEC-3F (Homo sapiens) (UniProt Q8IUX4)
Sequence (Q8IUX4 whole entry, looked up): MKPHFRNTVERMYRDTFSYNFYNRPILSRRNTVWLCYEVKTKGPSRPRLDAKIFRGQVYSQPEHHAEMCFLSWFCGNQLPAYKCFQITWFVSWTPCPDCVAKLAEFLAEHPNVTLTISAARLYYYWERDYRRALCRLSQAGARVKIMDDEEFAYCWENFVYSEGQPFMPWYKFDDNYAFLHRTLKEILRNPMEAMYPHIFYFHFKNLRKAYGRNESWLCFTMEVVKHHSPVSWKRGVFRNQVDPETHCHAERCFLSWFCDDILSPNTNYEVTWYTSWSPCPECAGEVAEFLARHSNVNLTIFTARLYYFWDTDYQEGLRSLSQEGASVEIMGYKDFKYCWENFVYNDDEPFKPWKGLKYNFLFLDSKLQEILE
Test: qHTS for inhibitors of Vif-A3F interactions: Cherry picks; further: nearly all actives have a fitted effect of over 70% in size;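 on max response: % of control where 0% means no effect; active compounds raise eYFP fluorescence by blocking Vif-driven A3F loss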
Conditions: HeLa A3F-eYFP + Vif (tagged APOBEC3F with the HIV-1 protein that degrades it), eYFP fluorescence, 24 h
In short: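 Read-out: yellow fluorescence (ex 488 nm, em 500-530 nm) by laser-scanning cytometer after 24 h compound exposure, several concentrations, at 37 deg C. Cells: HeLa line stably co-expressing Vif and C-terminally eYFP-tagged A3F; MG132 served as positive control.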
Potency means the concentration at half of the fitted maximal effect.

SMILES	max response	Potency
CCOC(=O)c1sc(NC(=S)NC(=O)c2ccco2)nc1C	0.261%	
C/C(=N\NC(=O)c1cc(C)nc2ccccc12)c1ccncc1	-5.92%	
CC(=O)c1sc2nc(-c3cccs3)cc(C(F)(F)F)c2c1N		7.31 µM (active)
Cc1cc(NC(=O)Nc2nnc(N(C)Cc3ccccc3)s2)ccc1Br	-0.38%	
CCCN1C(=O)C(Cc2nc3ccccc3c(=O)n2CC)c2cc(Br)ccc21 (configuration not stated)	-0.982%	
CN(C)S(=O)(=O)c1ccc(N2CCCC2)c(C(=O)N2CCN(S(=O)(=O)c3ccc(F)c(F)c3)CC2)c1	3.41%	
C=CCN1C=CC(=C/C=C(/C#N)C(=O)OCC)C=C1	-21.4%	
O=C(NC(=S)N1CCN(C2CCCCC2)CC1)c1ccccc1	3.13%	
CSc1ccccc1NC(=O)COC(=O)/C=C/c1ccco1	-23.1%	
C(=C\c1c[nH]c2ccccc12)/c1ccc2ccccc2n1		23.1 µM (active)
Cc1ccc(C)c(N2CCN(C(=O)c3cccn4c(=O)c5sccc5nc34)CC2)c1	-29.7%	
NC(=O)c1ccc(NC(=O)C#Cc2ccccc2)cc1	-20.2%	
CCOC(=O)c1cc(-c2ccccc2C)n(CC2CC(c3ccc(OC)cc3)=NO2)n1 (configuration not stated)	6%	
COc1ccc(C(=O)c2sc3nc(C)cc(-c4cccs4)c3c2N)cc1		18.4 µM (active)
CC(C)n1c(O)c(N=Nc2ccc(Cl)nn2)c2ccccc21		20.6 µM (active)
COc1ccc(-n2c(O)c(/C=N/NS(=O)(=O)c3ccc(C)c([N+](=O)[O-])c3)c3ccccc3c2=O)cc1OC		14.6 µM (active)
Cc1ccc(/C=C/c2ccc(N(C)C)cc2)[n+](C)c1		8.86 µM (active)
Nc1c(C(=O)N/N=C/c2ccc(F)cc2)oc2nc(-c3ccccc3)cc(-c3ccco3)c12		7.9 µM (active)
CSc1nc(Sc2ccccc2Cl)c2ccccc2n1	-25.9%	
O=C1CC(c2cc(Br)ccc2F)c2cc3c(cc2N1)CCC3 (configuration not stated)	-29.3%	
C=CCN=c1scc(-c2ccc(F)cc2)n1/N=C/c1ccccn1	5.22%	
Cc1ccc2nccc(/C=C/c3ccc(N(C)C)cc3)c2c1		5.8 µM (active)
C[n+]1cc(C(=O)N2CCCCC2)ccc1/C=C/c1c[nH]c2ccccc12		14 µM (active)

SMILES	max response	Potency
COc1ccc(-n2cc3c(-c4cccc(Br)c4)nnc(C)c3n2)cc1	-1.46%	
CNc1ccc(/C=C/c2ccnc3ccccc23)cc1		14.6 µM (active)
COc1cccc(NC(=O)Nc2nc(-c3ccc(OC)c(OC)c3)cs2)c1	-25.2%	
CCCCN(C(=O)c1ccc([N+](=O)[O-])s1)c1c(N)n(CCCC)c(=O)[nH]c1=O	3.55%	
CN(C)c1ccc(/C=C/c2nccc3ccccc23)cc1		18.4 µM (active)
COc1ccccc1-c1c(C#N)c(N)nc2c1CCc1ccccc1-2	-14.7%	
CCOc1ccc(NC(=O)Cn2c(=O)n(Cc3ccc(C(=O)NCc4ccc(C)cc4)cc3)c(=O)c3ccccc32)cc1		11.6 µM (active)
CC(C)n1cnc2c(NCc3ccccc3)cc(N[C@H](C)CO)cc21		12.5 µM (active)
O=C(NC1C/C(=N/O)c2cc3c(cc21)OCO3)C(F)(F)F (configuration not stated)	0.0424%	
Cn1c(=O)c(N)c2c3c(c(Br)ccc31)C(=O)c1ccccc1-2	0.0476%	
O=C1S/C(=C/c2ccc(N3CCOCC3)o2)C(=O)N1Cc1ccc(F)cc1		2.8 µM (active)
Cc1ccc(CSc2nc(-c3ccc(C(C)(C)C)cc3)nc3cc(=O)[nH]n23)cc1	-0.911%	
CCn1c(SCC(=O)N/N=C/c2ccc(C)s2)nc2ccccc21	-29.4%	
CC(C)OC(=O)c1cc(C(=O)c2cc(F)ccc2O)coc1=N		23.1 µM (active)
CCOC(=O)c1ccc(NC(=S)NC(=O)C2CCCC2)cc1	-3.01%	
CC[n+]1ccc(/C=C2\Sc3ccccc3N2CCCS(=O)(=O)[O-])c2ccccc21	-17.2%	
O=C(Nc1ncc(Cc2ccc(SC(F)F)cc2)s1)c1ccccc1	-6.02%	
N#CC(C#N)=C1C=C2C=C(N3CCOCC3)CCC2CC1 (configuration not stated)	0.0461%	
Cc1c(N/N=C(\C#N)C(=O)c2ccc(Cl)cc2)c(=O)n(-c2ccccc2)n1C	-12.8%	
O=C(COC(=O)C12CC3CC(CC(Cl)(C3)C1)C2)N1CCCCC1	1.53%	
CSc1nc(N)c(C#N)c(-c2ccccc2Cl)c1C#N	-19.1%	
O=C(N/N=C/c1ccc([N+](=O)[O-])o1)c1cn2ccc3ccccc3c2n1	-11.2%	
CCOc1cc(/C=C2\N=C(SC(C)C(N)=O)N(c3ccc(OC(F)F)cc3)C2=O)ccc1O (configuration not stated)		15.8 µM (active)

SMILES	max response	Potency
CCN1/C(=C/c2cccc[n+]2C)Sc2ccc(OC)cc21		18.4 µM (active)
CCOc1ccc(CCNC(=O)c2ccc(Cn3c(=O)c4cccn4c4cccnc43)cc2)cc1		16.4 µM (active)
CCC(=O)Nc1nc2ccc(NC(=O)c3cc(OC)c(OC)c(OC)c3)cc2s1	-4.22%	
COc1ccccc1NS(=O)(=O)c1cc([N+](=O)[O-])ccc1N/N=C/c1sc(N2CCOCC2)nc1-c1ccccc1		2.06 µM (active)
CCSC1=N/C(=C\C=C2/Oc3ccccc3N2CC)C(=O)S1		20.6 µM (active)
Cc1ccc2nc(-c3ccccn3)c(NC3CCCC3)n2c1	-1.86%	
Cn1cc(/C=C/c2ccnc3ccccc23)c2ccccc21		23.1 µM (active)
CC(=O)Nc1cccc(-c2ccnc3c2CC(C)(C(=O)Nc2cccc(C(C)=O)c2)O3)c1 (configuration not stated)	-22.1%	
Cc1cc(C)cc(NC(=O)Cn2cc(C(=O)C3CCCCC3)c3ccccc32)c1		18.4 µM (active)
N#C/C(=C\c1ccc(C(=O)O)cc1)c1nc2sc3c(c2c(=O)[nH]1)CCCC3	1.2%	
COc1ccc(-c2ccc3c(c2)S(=O)(=O)c2cccc(C(=O)NCCOc4ccccc4)c2C3=O)cc1OC		15.8 µM (active)
Cc1ccc(-c2nc(SCCOc3ccccc3C)n3[nH]c(=O)cc3n2)cc1	1.28%	
CCCN1C(=O)/C(=C/C=C2\N(CC)c3ccccc3C2(C)C)SC1=S		1.77 µM (active)
O=C1N/C(=N\N=C\c2ccco2)SC1Cc1ccccc1[N+](=O)[O-] (configuration not stated)	-0.95%	
Cc1c(=O)n(OCc2ccc(Cl)cc2)c2ccccc2[n+]1[O-]	-8.69%	
Cc1[nH]c2ccccc2c1/C=C/C(=O)c1ccccc1		20.6 µM (active)
COc1ccc(/C=N/n2cc(-c3ccccc3)nc2N)cc1	-18.9%	
CCOC(=O)c1c(C)oc2ccc(N(C(=O)c3ccncc3)S(=O)(=O)c3ccc(Br)cc3)cc12	-14.4%	
CCC(C)n1c(NC(=O)c2ccccc2)c(C#N)c2nc3ccccc3nc21 (configuration not stated)		16.4 µM (active)
CC(C)n1cc(/C=C/c2cc[n+](C)cc2)c2ccccc21		1.4 µM (active)
COc1cccc(/C=N/n2c(C3CCCCC3)n[nH]c2=S)c1O	2.43%	
COc1cc(/C=C(\C#N)c2nc3ccccc3s2)ccc1OCC(=O)Nc1ccccc1		14 µM (active)
Cc1cc(N/N=C/c2ccc([N+](=O)[O-])o2)nc2ccccc12		16.4 µM (active)

SMILES	max response	Potency
COc1cccc(/C(O)=C/c2nc3ccc(C(=O)NCCc4cccc(C)c4)cc3[nH]c2=O)c1		11.6 µM (active)
NC(=O)c1cccc(-c2ccnc3c2CC(C(=O)NCc2ccco2)O3)c1 (configuration not stated)	-22.9%	
O=CNc1ccc2c3c(cccc13)-c1ccccc1-2		14 µM (active)
COc1cccc(C2CC(c3ccccc3)=NN2S(=O)(=O)c2ccc(C)cc2)c1OC (configuration not stated)	-28.4%	
CCOc1ccc(Br)cc1C(=O)Nc1ccc(C(=O)NCC(C)C)cc1	-8.08%	
CN(C)c1ccc(C=C2SC(=S)NC2=O)cc1		17.7 µM (active)
CN(C)c1ccc(/C=C/C(=O)c2c(O)c3ccccc3oc2=O)cc1		1.46 µM (active)
N#C/C(=C/c1ccc(N2CCOCC2)o1)c1ccc(Cl)cc1		4.61 µM (active)
Cc1cccc(C)c1NC(=S)NC(C)CCc1ccccc1 (configuration not stated)	1.36%	
O=C1c2ccccc2C(=O)c2c(/C=C/N3CCCCC3)ccnc21		20.6 µM (active)
Cc1ccc(NC(=O)CSc2n[nH]c(-c3ccccn3)n2)cc1	-3.6%	
O=C(C[n+]1cccc2cc(Cl)ccc21)c1ccc2ccccc2c1		18.4 µM (active)
O=C(N/N=C/C=C/c1ccco1)c1ccncc1	-0.284%	
Cc1sc2ncn(CC(=O)NCc3ccccc3)c(=O)c2c1C	-23.3%	
O=C(N/N=C/c1ccc2c(c1)OCO2)c1ccc2c(c1)OCCO2	-24.9%	
COc1ccc(OCCCC(=O)N2CCN(S(=O)(=O)c3cccc(F)c3)CC2)cc1	-3.23%	
COc1ccc(S(=O)(=O)Nc2cc(Sc3ncn[nH]3)c(O)c3ccccc23)cc1	-14.9%	
COc1ccc(/C=C2\Oc3cc(OC(=O)N4CCOCC4)ccc3C2=O)c(OC)c1	-13.8%	
CNC(=O)C(Sc1nc(C)nc2c1oc1ccccc12)C(C)=O (configuration not stated)	-18.1%	
CCCCn1c(N)c(N(CC(C)C)C(=O)Cc2ccc(S(=O)(=O)N3CCOCC3)s2)c(=O)[nH]c1=O		23.1 µM (active)
CCN(CC)c1ccc(/C=C/C2=C3C=CC=CC3NC=C2)cc1 (configuration not stated)		18.4 µM (active)
Cc1cccc(-c2noc(-c3ccc(NCc4ccco4)c([N+](=O)[O-])c3)n2)c1		14.6 µM (active)
O=C(O)CCCN1C(=O)/C(=C\C(Cl)=C\c2ccccc2)SC1=S		4.44 µM (active)
